This is a sample that favours compounds with a hit; in the whole collection about 4.7% have one here.
TRHR ag = activates the human TRH receptor; P34981; TRHR cells, calcium flux fluo-8, FDSS agonist mode; activation, % at 2 µM; 360,000 compounds, 0.18% hits; AID 493084; further: 0% is about no effect
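Agonist-mode FDSS calcium read (Ex 480/Em 530, 1 s cycles) in 1536-well TRHR cells with fluo-8 dye, after 10-cycle baseline and 23 nL compound addition; TRH at EC20 (10 nM final) added afterwards for the enhancer phase.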
D1 potentiator = human D1 dopamine receptor positive modulation; HEK293 TREx D1 cells, calcium flux, dopamine EC20 potentiation; potentiation, % at 10 µM; P21728; 360,000 compounds, 0.036% hits; in the data active means potentiation above about 30%; further: 0% is about no effect
Target sequence (P21728 whole entry, looked up): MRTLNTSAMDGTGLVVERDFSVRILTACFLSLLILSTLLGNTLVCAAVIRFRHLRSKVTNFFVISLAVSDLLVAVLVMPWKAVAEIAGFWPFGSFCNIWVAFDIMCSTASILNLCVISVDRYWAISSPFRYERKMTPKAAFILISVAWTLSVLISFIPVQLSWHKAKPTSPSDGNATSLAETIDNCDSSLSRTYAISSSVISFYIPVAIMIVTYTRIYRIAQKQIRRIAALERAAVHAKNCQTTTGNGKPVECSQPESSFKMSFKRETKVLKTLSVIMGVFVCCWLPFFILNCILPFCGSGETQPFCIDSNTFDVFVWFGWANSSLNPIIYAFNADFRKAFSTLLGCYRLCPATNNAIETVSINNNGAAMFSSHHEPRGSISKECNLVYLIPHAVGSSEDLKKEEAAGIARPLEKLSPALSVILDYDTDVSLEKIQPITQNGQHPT
TRHR enhancer = allosteric enhancers of human TRH receptor; AID 493056; enhancement, % at 2 µM; TRHR cells, fluo-8 calcium fluorescence, EC20 TRH enhancement; P34981; 360,000 compounds, 0.66% hits; in the data active means enhancement above about 30%; further: 0% is about no effect
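TRHR-expressing cells loaded with fluo-8 calcium dye were read kinetically (ex 480/em 530) during compound addition, then stimulated with an EC20 of TRH (10 nM final). Enhancement of the Gq-mediated intracellular calcium response was scored.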
D1 antag = human D1 dopamine receptor antagonism; HEK293 TREx D1 cells, calcium flux, dopamine EC80; active compounds read low; activity change, negative = inhibition, % at 10 µM; 360,000 compounds, 3.2% hits; in the data active means activity change below about -30%; further: on the % scale 0 is the no-effect control and ±100 the full control effect
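Antagonism measured as reduced calcium response to an EC80 dopamine addition following 180 s compound pre-read; cells were inducible HEK293 Trex D1 plated overnight at 30 C, read kinetically at 1 cycle/sec.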
D1 agonist = human D1 receptor agonism. activation, % at 2 µM. HEK293 T-REx D1 cells, calcium flux, agonist mode. 360,000 compounds, 1% hits; further: 0% is about no effect
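Agonism was scored from calcium flux recorded over 180 s (1 read/s) after pintool compound addition, following a 10-cycle baseline. Cells were inducible force-coupled HEK293 TREx D1, plated overnight at 30 C and loaded with no-wash calcium dye.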
* hit, by the source's call; / = no result shown; ! = repeats disagree. Unless noted, no stated cut-off is given here; in the data, active means activation above about 30%; inactive means the rest.

SMILES	TRHR ag	D1 potentiator	TRHR enhancer	D1 antag	D1 agonist
O=C(Nc1cccc(C(=O)N2CCN(Cc3ccccc3)CC2)c1)c1ccccc1	0	-7	8	-39*	3
CCOC(=O)c1sc(NC(=O)Nc2ccccc2)cc1C	0	-5	11	-42*	21
OC(CCc1ccncc1)COc1ccccc1 (centres undefined)	0	0	-2	0	9
CCOC(=O)Cn1c(C2CC(=O)N(c3ccc(C)cc3)C2)nc2ccccc21 (centres undefined)	0	-4	1	-46*	9
CCN(CC)c1ccc2c(-c3ccc(S(=O)(=O)O)cc3S(=O)(=O)[O-])c3ccc(=[N+](CC)CC)cc-3oc2c1	0	-3	8	-18	172*
CCCCn1c(/C=C/c2ccco2)nc2ccccc21	1	-5	-9	-5	30*
CC(=O)c1cc(-c2ccccc2)n(CC(=O)Nc2cccc(C)c2)c1C	0	-4	-4	-17	0
Cc1ccc(/C=C/C(=O)Nc2ccc([N+](=O)[O-])cc2)o1	-1	-4	-2	-46*	20
CCCCCC(=O)Nc1ccc(C(=O)COC(=O)c2ccccn2)cc1	0	-6	13	-16	2
Nc1ccc(-c2cc(-c3ccc(N)cc3)nc(-c3ccccc3)n2)cc1	-1	-6	11	-3	3
CCc1ccc(-n2nc3ccc(NC(=O)c4cc(Cl)c(OC)c(Cl)c4)cc3n2)cc1	0	-3	3	-11	0
CCCCc1ccc(S(=O)(=O)NCCc2ccncc2)cc1	-1	-5	-8	-45*	9
CCCC(C(=O)Nc1cc(S(=O)(=O)N2CCOCC2)ccc1OC)c1ccccc1 (centres undefined)	0	-1	-14	14	6
O=c1/c(=C\c2ccc(O)cc2)sc2n1C(c1ccccc1)C(c1ccccc1)=NN=2 (centres undefined)	10	-10	-6	-51*	33*
Cc1cc(Cl)nc(-c2ccccc2)n1	1	-4	13	-4	1
CC1(c2ccccc2)NC(=O)N(CC(=O)Nc2ccccc2N2CCCC2)C1=O (centres undefined)	3	-5	8	3	38*
CC(=O)Nc1ccc(NC(=O)C2CCCN2C(=O)Nc2ccc(F)c([N+](=O)[O-])c2)cc1 (centres undefined)	1	-7	-2	-6	1
O=C(CSc1nc2ccc([N+](=O)[O-])cc2s1)NCC1CCCO1 (centres undefined)	0	/	1	4	4
CCOC(=O)N1CCC2(CC1)C(C#N)=C(N)Oc1n[nH]c(CSc3ccc(C)cc3)c12	1	-2	-1	-39*	2
COc1ccc(-c2noc(-c3ccc(NCc4ccco4)c([N+](=O)[O-])c3)n2)cc1OC	1	1	-3	-41*	-1
O=C(Nc1ccc(Cl)cc1)Nc1csc([N+](=O)[O-])c1	0	-11	-9	-45*	19
Cc1nc(C(N)=O)c(N)n1CCc1ccccc1	-1	0	0	5	5
CCCNC(=O)c1ccc2c(c1)CCN2S(C)(=O)=O	1	-4	-2	/	1
Cc1cccc2c1-c1sc(C(=O)N3CCN(c4ccccc4)CC3)cc1CO2	0	-4	18	-32*	4
CCN(Cc1ccccc1)S(=O)(=O)c1ccc(C(=O)N(CCCN(C)C)c2nc3c(F)cccc3s2)cc1	1	3	0	10	5
SMILES	TRHR ag	D1 potentiator	TRHR enhancer	D1 antag	D1 agonist
CCN(CCO)C(=O)C(c1ccccc1)c1ccccc1	-2	-4	9	-59*	2
Cc1ccc(S(=O)(=O)N2CCN(C(=O)CSc3nnc(-c4ccco4)o3)CC2)cc1	-1	-8	6	-40*	0
Cc1cc(C)c(NC(=S)N2CCN(c3ccc([N+](=O)[O-])cn3)CC2)cc1C	0	-1	-1	-7	11
CN(C)S(=O)(=O)N1CCC(Oc2cccc(C(=O)NC3CCCCCC3)c2)CC1	0	-7	-3	-32*	14
C[C@@]12C(=O)Nc3cc(F)ccc3C(=O)N1[C@H]1c3ccccc3OC[C@@H]1[C@@H]2c1ccccc1	0	-3	-2	0	10
O=C(Nc1ccc(Oc2cccnc2)cc1)c1ccc([N+](=O)[O-])cc1	0	-9	8	-31*	37*
CCc1nnc2c(Nc3cc(OC)c(Cl)cc3OC)nc3ccccc3n12	0	-1	6	-8	1
Cc1ccc(S(=O)(=O)C2(C(=O)NCCc3ccccc3)CC2)cc1	1	-8	-8	-5	4
Cc1cccc(C)c1-n1ncc(C(=O)NC2CCCC2)c1C1CCN(C(=O)OC(C)(C)C)CC1	0	2	7	7	1
CSc1ccccc1NC(=O)c1ccc(CN2CCOCC2)cc1	-1	12	1	0	3
Cc1cc(NC(=O)CSc2ccc3nnc(-c4ccccn4)n3n2)no1	4	-11	1	-32*	3
COc1ccc(OCCC(=O)OCC(=O)Nc2cccc(S(=O)(=O)N3CCOCC3)c2)cc1	0	-3	0	-18	5
CCOC(=O)c1sc(Nc2cccc(C)c2C)nc1C	0	3	8	19	31*
O=C(CC(c1ccccc1)c1ccccc1O)NCCN1CCOCC1 (centres undefined)	0	0	5	-53*	0
O=C(COc1ccc(Cl)cc1Cl)N1CCNC1=O	0	-7	-3	-3	0
COc1ccc(-c2nc3ccccc3s2)cc1NC(=O)c1ccc(C#N)cc1F	0	3	-6	-3	-1
COc1ccc(NC(=S)NC(=O)Cc2ccccc2)c(OC)c1	2	3	2	11	16
O=C(NNC(=S)NC(=O)c1ccccc1)c1cccc([N+](=O)[O-])c1	0	0	5	-6	15
CCN(CC)C(=O)CN(c1cc2c(cc1OC)oc1ccccc12)S(=O)(=O)c1ccccc1	1	-11	-4	-68*	2
COc1nnc(-c2ccc(N3CCOCC3)c(NC(=O)c3ccco3)c2)c2ccccc12	0	-2	13	-92*	0
c1ccc(CN2CCN(c3ncnc4c3cnn4-c3ccccc3)CC2)cc1	0	-1	-1	1	-5
CSC1=NCCN1C(=O)Cc1ccc(Cl)cc1	0	/	-5	24	2
Cc1ccc(N/C=C(\[N+](=O)[O-])S(=O)(=O)c2ccccc2)cc1	0	-2	31*	-1	3
CCOC(=O)c1nnn(-c2nonc2N)c1-c1ccccc1	-1	-5	-5	-44*	9
CCNC(=S)NNC(=O)c1csc(C(C)C)c1	0	15	3	11	-1
O=c1c2cc3c(cc2nc2sc(Nc4ccccc4)nn12)OCO3	0	2	2	-6	2
Cc1ccc(S(=O)(=O)NCCc2cn3ccsc3n2)cc1	0	1	2	-73*	0
